Tm shift relative to glycine control data for 15 molecules are collected here from PubChem BioAssay AID1259313 (Sanford-Burnham Center for Chemical Genomics, 2017).

The structures appear in SMILES notation. The whole screen tested about 340,000 compounds, of which about 8,500 (2.5%) were called active.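 The calls were made as follows: active = melting temperature shift of at least 10% of the positive control shift, at one fixed dose; inactive = the rest.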 For the sample, actives were picked, then their nearest neighbours and some compounds at random.

This test concerns Glutamate receptor ionotropic, NMDA 3A (GRIN3A) ligand-binding domain. Briefly: binders of NR3A ligand-binding domain, primary screen, biophysical, differential scanning fluorimetry, uHTS (AID 1259313). To be noted: NR3A LBD differential scanning fluorimetry, at 25 µM, stronger effect = higher value. For orientation: DSF heats the sample and reads unfolding from a dye or from intrinsic fluorescence.
Turning to `CN1CCN(C(=S)SCC(=O)Nc2ccc(Cl)cc2C(=O)c2ccccc2)CC1`, the Tm shift relative to glycine control was 3.94% (inactive). With `CCN1C(=O)C(=Cc2c(C)n(CC(=O)NCC3CCCO3)c3ccccc23)C(=O)N(CC)C1=S` (stereo not given), the Tm shift relative to glycine control was 0.27% (inactive). The same measure for `O=C(COC(=O)c1ccccc1)Nc1ccc(Cl)cc1C(=O)c1ccccc1`: 12.2% (active).

`CC1=C(C(=O)Nc2ccccc2)S(=O)(=O)CCO1`: the Tm shift relative to glycine control is 0.53% (inactive).

For `COCCNC(=O)CN1C2CCC1CC(O)(c1cccnc1)C2` (stereo not given), the Tm shift relative to glycine control is 0.09% (inactive). Take `O=C(CCNS(=O)(=O)c1ccccc1)Nc1ccc(Cl)cc1C(=O)c1ccccc1`: the Tm shift relative to glycine control was -5.82% (inactive).

In the case of `O=C(Nc1cccc2ccccc12)N1CCC2(CC1)OCCO2`, the Tm shift relative to glycine control is 0% (inactive). For `Cc1cc(N2C(=O)C3CCCN3C2c2ccc(Cl)c(Cl)c2)no1` (stereo not given) the value was 0.27% (inactive); for `CCNc1nc2[nH]c(=O)c3c(c2s1)OC(N)=C(C#N)C3c1cccs1` (stereo not given), 1.75% (inactive); for `COc1cccc(N2C(=O)NC(=O)/C(=C\c3ccc([N+](=O)[O-])s3)C2=O)c1`, -7.7% (inactive). The same measure for `CCCCCCCCCCCCn1ccc(=N)cc1`: 20.8% (active). Regarding `COc1ccc(N2C(=O)/C(=C/c3ccco3)C(=O)NC2=S)cc1`, the Tm shift relative to glycine control was 10.6% (active). For `CC[N+]1(C)CCCC(OC(=O)C(O)(c2ccccc2)c2ccccc2)C1` (stereo not given) the value was 1.89% (inactive); for `O=C1NC(=O)N(Cc2ccco2)C(=O)/C1=C\c1ccc(-c2ccc(F)cc2)o1`, 0.53% (inactive).

As to `CCN1C(=O)NC(=O)C2(CCCC2)C1=O`, the Tm shift relative to glycine control was 1.88% (inactive).
